Data as given in PubChem BioAssay AID2501 (Southern Research Specialized Biocontainment Screening …, 2010).
About 1,200 (55%) of roughly 2,200 compounds were called active. No cut-off is given here; in the data, nearly all actives have IC50 up to about 92 µM. So high a share suggests a set chosen from earlier hits. This is one part of the list.

assay: counter assay for TAg ATPase ADP read-out – biochemical, ADP-Hunter, fluorescence, counter-screen (AID 2501); conditions: series mostly up to 100 µM;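 note: purified T antigen ATPase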

| SMILES | IC50 |
| --- | --- |
| Cc1cc(OCC(=O)N2CCN(c3ccc(F)cc3)CC2)c2c(C)cc(=O)oc2c1 | inactive |
| COCCCOc1ccnc(CS(=O)c2nc3ccccc3[nH]2)c1C (stereo not given) | inactive |
| COCCNC(=S)N/N=C(\C)c1ccc(O)cc1 | 3.77 µM (active) |
| Cc1nn(-c2cccc(Cl)c2)c2nc(-c3ccco3)cc(C(=O)O)c12 | inactive |
| O=C(O)c1ccc(-n2nc(-c3ccccc3)c3ccccc3c2=O)cc1 | inactive |
| CN(C)c1ccc(NC2=C([N+](=O)[O-])CS(=O)(=O)C2)cc1 | 3.14 µM (active) |
| O=C(c1ccc2ccccc2c1)N1CCN(c2ccc(O)cc2)CC1 | 4.79 µM (active) |
| CCOc1cc(S(=O)(=O)n2nc(C)cc2C)ccc1Br | inactive |
| CC1(C)Cc2c(C#N)c(N3CCCC3)nc(-c3ccco3)c2CO1 | inactive |
| CCc1ccc2cccc3c2c1N=CN3C | 8.65 µM (active) |
| CN(C)/C=C(\C#N)C(=O)Nc1ccc(O)cc1F | 10.3 µM (active) |
| CC(/C=N/n1c(-c2ccncc2)n[nH]c1=S)=C\c1ccco1 | 44.3 µM (active) |
| Cc1ccc(N/C(C(Cl)=C(Cl)Cl)=C(/Cl)[N+](=O)[O-])c(C)c1 | inactive |
| COc1ccc(CNS(=O)(=O)c2ccc3c(c2)N(C)CCO3)cc1 | inactive |
| CCc1cc(N2CCOCC2)cc2c1[nH]c1ccccc12 | 6.15 µM (active) |
| O=C(NCc1ccccn1)C1CCN(S(=O)(=O)c2ccccc2)CC1 | inactive |
| C=C1C(=O)O[C@@H]2[C@H]3O[C@]3(C)CC/C=C(\C)CC[C@@H]12 | inactive |
| CC(=O)CSc1nc(C(F)(F)F)cc(=O)n1-c1ccccc1 | inactive |
| COc1ccc(CNS(=O)(=O)c2ccc(F)c(C(=O)Nc3ccc(OC)cc3)c2)cc1 | inactive |
| COC1=C/C(=C/c2c(N)n3nc(-c4ccc(C)cc4)sc3nc2=O)C=CC1=O | 10.8 µM (active) |
| COc1ccc(Cl)cc1NC(=S)N1CCC(c2ccc(C)cc2)C1 (stereo not given) | inactive |
| N#C/C(=C\c1ccc(O)c(O)c1)C(=O)Nc1cccc2ncccc12 | 4.88 µM (active) |
| Nc1ccc(-c2sc(N)nc2-c2ccccc2)cc1 | 8.36 µM (active) |
| COc1cc(/C=C/C(=O)OCC(=O)Nc2ccc(S(N)(=O)=O)cc2)ccc1O | 12.2 µM (active) |
| CC(=O)NS(=O)(=O)c1ccc(N=c2ssc3c2-c2cc(C)ccc2NC3(C)C)cc1 | 74.3 µM (active) |
